About 79,000 compounds went through this panel and 15% of them were active in at least one assay; those are over-represented in the sample as a whole. A number with no mark means an inactive call. Activity calls are given as the source filed them. No stated cut-off is given here; in the data, active means growth inhibition above about 70%; inactive means the rest.
Assays:
[1] = NCI Yeast Anticancer Drug Screen. Data for the rad50 strain (AID 155);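 further: 0% = growth of vehicle-only cultures of the same strain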; settings: S. cerevisiae rad50 strain growth inhibition; at 50.0 µM; hits give high values
How it was run: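 Genetically altered yeast (DNA repair pathway); compound treatment; growth inhibition vs vehicle ctrl.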

[2] = NCI Yeast Anticancer Drug Screen. Data for the mec2-1 strain (AID 157); settings: S. cerevisiae mec2-1 strain, at 50.0 µM, hits give high values
How it was run: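 Test agents were screened against the mec2-1 yeast strain, with defined DNA repair or cell cycle alteration. Growth was scored as inhibition against vehicle-only controls.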

[3] = NCI Yeast Anticancer Drug Screen. Data for the sgs1 mgt1 strain (AID 161);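 further: 0% = growth of cultures given vehicle only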; settings: S. cerevisiae sgs1 mgt1 strain, at 50.0 µM, hits give high values
How it was run: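 Genetically altered yeast, compound exposure, growth inhibition relative to vehicle.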

[4] = NCI Yeast Anticancer Drug Screen. Data for the cln2 rad14 strain (AID 165);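 further: 0% = growth equal to vehicle treated cultures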; settings: S. cerevisiae cln2 rad14 strain, at 50.0 µM, hits give high values
How it was run: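 Growth of compound-exposed yeast (cln2 rad14 genotype) measured and expressed as inhibition relative to vehicle.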

[5] = NCI Yeast Anticancer Drug Screen. Data for the bub3 strain (AID 167); settings: S. cerevisiae bub3 mutant strain, at 50.0 µM, hits give high values
How it was run: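 Yeast carrying a defined mutation is treated with each compound, and growth is compared with that of vehicle-exposed cells to give inhibition.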

[6] = NCI Yeast Anticancer Drug Screen. Data for the mlh1 rad18 strain (AID 175); settings: S. cerevisiae mlh1 rad18 strain growth inhibition; at 50.0 µM; hits give high values
How it was run: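 In this whole-cell yeast screen, a strain with altered DNA damage repair is challenged with compound, and its growth is measured against matched vehicle-treated controls.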

SMILES | growth inhibition [1] [%] | growth inhibition [2] [%] | growth inhibition [3] [%] | growth inhibition [4] [%] | growth inhibition [5] [%] | growth inhibition [6]
NC(N)=NC(Cc1ccccc1)C(=O)O (stereo not given) | -8.15 | -10 | 1.3 | -26.6 | -12.4 | 0%
CCOC(=O)Nc1cc(C(F)(F)F)ccc1F | -14.8 | -16.2 | -14 | -43.9 | 3.95 | -7.1%
CS(C)(=O)=Nc1ccc(F)cc1 | 8.9 | -7.6 | -2.3 | -21.7 | -13.1 | 3.25%
CC(C)(C)[Si](C)(C)OCC1CCC(n2cnc3c(N)ncnc32)O1 (stereo not given) | 19.7 | -3.1 | -6.2 | -4.7 | -1.95 | 6.7%
COc1cc(N=Nc2ccc(N)nc2N)c(OC)cc1N=Nc1ccc([N+](=O)[O-])cc1 | 12.6 | 23 | 1.8 | 21.6 | 9.4 | 27.1%
CNC(=O)c1ccccc1CC1(O)CCCC1 | -9.85 | -15.5 | -0.5 | 8.5 | -9.75 | -25.1%
Cn1c2c(c3ccccc31)CCCC2 | 1.55 | -14.8 | 1.4 | -16.8 | 4.5 | 5.35%
O=C1c2cc3c(cc2CC12Cc1ccc4c(c1C2=O)CCCC4)CCCC3 (stereo not given) | -3.15 | -4.15 | -10.4 | 3.6 | 7.35 | 9.8%
N#Cc1nc(C2=C(Cl)c3ccccc3OC2)[nH]c1C#N | 40 | 42.9 | 46.5 | 56.5 | 50.6 | 31.8%
O=[N+]([O-])c1cccc(-c2cc(-c3cccs3)cc(-c3ccccc3)n2)c1 | 6.7 | 3.95 | -1.95 | -1.4 | 2.85 | 4.95%
c1ccc2c(c1)CC1C3c4ccccc4C(c4ccccc43)C1C2 (stereo not given) | -12.1 | 3.1 | -8.95 | 8.35 | -16.2 | -25.1%
CCN(CC)C(=S)N=N/C(C)=C1/C=CC=CN1O | 1.4 | 0.4 | 14.6 | 13.6 | 16.2 | 74% (active)
O=c1[nH]c(=O)n(C2CC(O)C(CO)O2)c2ncncc12 (stereo not given) | -0.85 | -0.3 | 4.45 | 2.15 | -10.1 | -57.1%
COC(=O)C1OC(O[C@H]2CC[C@]3(C)[C@H]4CC=C5[C@@H]6CC(C)(C)CC[C@]6(C(=O)OC6OCC(O)C(O)C6OC6OC(C)C(OC7OCC(O)C(O)C7O)C(OC7OCC(O)(CO)C7O)C6O)[C@H](O)C[C@@]5(C)[C@]4(C)CC[C@H]3C2(C)C)C(O)C(O)C1O (stereo not given in full) | 16.1 | -10.3 | -6.1 | 34.6 | 13.6 | 10.3%
CCCCN(CCCC)C(=O)C(=O)C(C#N)c1ccc(C)cc1 (stereo not given) | -7 | -0.8 | 6.15 | 17.6 | 20.7 | -9.3%
CCCC(CCC)(C(=O)OCC)C(=O)OCC | 1.45 | 6.15 | -1.3 | -15.4 | -4.25 | 0.65%
CSc1nc(NC2OC(COC(C)=O)C(OC(C)=O)C(OC(C)=O)C2OC(C)=O)c(N=C(C)C(C)=O)c(=O)n1C (stereo not given) | 16.2 | -7.75 | -14.2 | 9.7 | 1.2 | 6.95%
COCC/C=C/CCl | -8.75 | -22.6 | -8.35 | -8.95 | -7.65 | 5.1%
CCCCCCCCCCCCCCCCCCCC/C=C/C1CC(=O)OC1=O (stereo not given) | -4.8 | -6 | 16.9 | 26.8 | 16.9 | 7.1%
C/C=C/CS(=O)(=O)Cc1ccccc1 | 1.85 | -11.8 | -5.95 | -3.95 | -4.3 | -14.9%

SMILES | growth inhibition [1] [%] | growth inhibition [2] [%] | growth inhibition [3] [%] | growth inhibition [4] [%] | growth inhibition [5] [%] | growth inhibition [6]
CC(=NNC(=S)Nc1cccc(C)c1)c1cccc(C(C)=NNC(=S)Nc2cccc(C)c2)n1 | 37.4 | 41.2 | 62.6 | 29.1 | 35.4 | 47.2%
CC(=O)OC1CC(c2ccccc2)N(C)C(c2ccccc2)C1 (stereo not given) | 6.85 | -8 | 2.55 | -7.9 | -3.15 | 10.6%
C(=C\C1OCCO1)/c1ccccc1 | 14.4 | 0.45 | 7.25 | -2.4 | 18.1 | -3%
CCOC(=O)C(C#N)=C1c2ccccc2Oc2ccccc21 | -3.7 | 0.9 | -2 | -46 | 6.95 | -1.15%
CC(C)C(=O)Nc1nc2c(ncn2C2OC(CO)C(O)C2O)c(=O)[nH]1 (stereo not given) | 5.9 | -23.6 | -22.3 | 8.15 | -5.75 | -4.15%
COc1ccc(NS(=O)(=O)c2ccc(NCc3c4ccccc4nc4cc(Cl)ccc34)cc2)nn1 | 20.2 | 45 | 9.65 | -30.8 | -8.3 | 37.5%
CCc1cc(C)cc(CC)c1N | 5.45 | -14.2 | -8.55 | -24.6 | 20.9 | 3.8%
Cc1c(-c2ccccc2)c(-c2ccccc2)c(C)c(-c2ccc3c(c2)CCCC3)c1-c1ccccc1 | -15 | -3.35 | -33.2 | 1.75 | 22.2 | -16.7%
CCCCCNC(=O)c1cccc(C)c1 | -11.1 | -13.2 | -7.65 | -13.6 | -25.4 | -1.2%
O=C(OCCCCCCCCOC(=O)c1ccc([N+](=O)[O-])cc1)c1ccc([N+](=O)[O-])cc1 | 14.6 | 2.15 | 12.2 | 4.1 | -5.4 | 5.9%
CC(=O)Oc1cc(C=O)ccc1O | 0.75 | 6.7 | -3.3 | 1.65 | -7.25 | -7.6%
COC(CCl)OC | 3.75 | -18.6 | 15.8 | 10.3 | -9.7 | 2.6%
C=C1C(=O)OC2C1C(OC(=O)/C(C)=C/C)CC(O)(CCl)C1C(O)C=C(C)C21O (stereo not given) | 33.5 | 14.6 | 21.6 | 20.8 | 10.1 | -51.1%
Cc1nc(/N=C(\N)Nc2ccc(Cl)c(Cl)c2)[nH]c(=O)c1Cc1ccccc1 | 2.3 | 1.65 | -10.1 | -6.75 | -5.05 | 3.65%
O=C1CN(C2CCCCC2)CC(=O)N2C(c3ccccc3)CCCN12 (stereo not given) | 3.3 | -5.4 | 14.7 | 11.8 | 0.55 | -1.85%
O=C1NC(N2CCCCC2)=N/C1=C\c1cccs1 | 2.5 | 2.2 | -12.9 | 7.05 | -11.8 | -29.4%
CCCCOS(=O)(=O)c1ccc([N+](C)(C)C)cc1 | 3.9 | 1.75 | -10.6 | 12.2 | 0.6 | -7%
Nc1ncnc2c1ncn2C1OC(COP(=O)(O)OP(=O)(O)OCC2OC([n+]3cccc(C=O)c3)C(O)C2O)C(O)C1O (stereo not given) | 10.6 | 4.4 | 6.85 | -4.1 | 0.6 | 12.3%
COc1ccc(NC(=O)Nc2ccc(-c3ccc(NC(=O)Nc4ccc(OC)cc4)c(C)c3)cc2C)cc1 | -30.1 | -41.4 | -8.5 | -3.25 | -24.1 | -23.6%
NC1CCCCC1N.O=S(=O)([O-])CCCNC1CCCCC1.O=S(=O)([O-])CCCNC1CCCCC1.[Pt+4] | -6.3 | -8.15 | -15.7 | -23.6 | -21.1 | 15.9%

Reference: PubChem BioAssay (NCI)
